The values below come from PubChem BioAssay.

Calls of active or inactive are those of the source.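 How the source made its calls, unless noted: active means compound that reduces growth-factor-driven endothelial tube area in a mixed cell culture, no cutoff stated; inactive means the rest.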

The nature of assay [1]: stimulators of nuclear beta-catenin in C2C12, primary screen, imaging, WNT3A-conditioned medium, mouse C2C12, NPC library (AID 1117326; in the data active means nuclear beta-catenin stimulation mostly above about 4.2%, no sharp cut-off; inactive means mostly below about 10%; further: reference of the scale not given here). The conditions noted are these: stronger effect = higher value.
Assay [2] in a line: stimulators of insulin release from INS-1E, primary screen, cell-based, 5 mM glucose, NPC library (AID 1117329;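 active means compound raises insulin release from rat beta cells at 5 mM glucose, no numeric limit stated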; further: reference of the scale not given here). The conditions noted are these: rat INS-1E insulin secretion, at 10 µM, stronger effect = higher value.
The nature of assay [3]: growth inhibition of GSK3B-pretreated HCT116 cells – cell-based, CellTiter-Glo, 0.2 to 20 µM (AID 1117336;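 active means compounds lowering colon cancer cell viability after pretreatment blocking the GSK3B kinase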). To be noted: HCT116 viability after GSK3B inhibitor, at 20 µM, stronger effect = higher value.
The nature of assay [4]: inhibition of endothelial tube formation, primary screen, imaging, VEGF stimulated, CD31 staining, tube area, NPC library (AID 1117340). The conditions noted are these: VEGF-stimulated ADSC/ECFC co-culture, at 10 µM, stronger effect = higher value.
The nature of assay [5]: glucagon-like peptide 1 release enhancers, primary assay, NCI-H716 cell line, NPC library (AID 1117341;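 active means compound raises GLP1 secretion from the human gut endocrine cells, with no numeric limit stated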; further: reference of the scale not given here). To be noted: NCI-H716 cells, at 10 µM, stronger effect = higher value.
A short description of assay [6]: HCT116 colon cancer cell growth inhibition, primary screen, CellTiter-Glo luminescence, NPC library (AID 1117342;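 active means compounds that lower survival of HCT116 colon cancer cells in the luminescence readout, no numeric limit stated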). The conditions noted are these: at 20 µM (top of the series). (In general: In ATP-based viability assays light output follows the ATP content of the culture.)
Assay [7] in a line: CellTiter-Glo luminescent readout of SW480 viability loss, NPC library primary (AID 1117343;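 active means compounds that lower viability of the colon cancer cells in the luminescence readout, with no numeric limit stated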). The conditions noted are these: CellTiter-Glo luminescence; at 20 µM (top of the series).
The nature of assay [8]: decreased DLD-1 cellular survival, CellTiter-Glo luminescent readout, NPC compound collection, primary HTS (AID 1117346;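 active means compounds that lower survival of DLD-1 colon cancer cells in the luminescence readout, no cutoff given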). The conditions noted are these: DLD-1 viability, CellTiter-Glo luminescence; at 20 µM (top of the series).

As to `O=C(O)c1cc(O)c2c(c1)[O][Bi][O]2`, the nuclear beta-catenin stimulation in assay [1] (at 10 µM) is -2.2% (inactive); in assay [1] (stimulation, at 2 µM), 1%. Further, the insulin secretion stimulation in assay [2] is -0.6% (inactive). The viability decrease in assay [3] is -0.3% (inactive). Further, in assay [4], the tube area decrease was 11.1% (inactive). Besides, the GLP1 secretion stimulation in assay [5] is -0.5% (inactive). The inhibition of viability in assay [6] is 4.4% (inactive). In addition, the values for the viability decrease (inhibition) in assay [7] and in assay [8] were 26.3% (inactive) and 0.3% (inactive), respectively.

Regarding `CC1(C)OC[C@@H](COC(=O)CCc2ccc(OC[C@@H](O)CNCCNC(=O)N3CCOCC3)cc2)O1`, the nuclear beta-catenin stimulation is 0.8% (inactive) in assay [1] (at 10 µM) and 1.1% in assay [1] (stimulation, at 2 µM). The insulin secretion stimulation in assay [2] is 4% (inactive). In assay [3], the viability decrease is -3.9% (inactive). Further, the tube area decrease in assay [4] is -22.2% (inactive). Also, the GLP1 secretion stimulation in assay [5] is 0.6% (inactive). For the same compound, the inhibition of viability in assay [6] was 8% (inactive). The viability decrease (inhibition) in assay [7] was 33.8% (inactive); in assay [8], 44% (inactive).

Turning to `CCN(CC)CCSC(=O)C(c1ccccc1)c1ccccc1`, the nuclear beta-catenin stimulation is 7.2% (inactive) in assay [1] (at 10 µM) and 2.8% in assay [1] (stimulation, at 2 µM). Moreover, in assay [2], the insulin secretion stimulation was 15.8% (inactive). Also, the viability decrease in assay [3] is 6.7% (inactive). Besides, the tube area decrease in assay [4] was 3.2% (inactive). The GLP1 secretion stimulation in assay [5] was 9.6% (inactive). In assay [6], the inhibition of viability is 1% (inactive). For the same compound, the results for the viability decrease (inhibition) in assay [7] and in assay [8] were 5.1% (inactive) and 1.5% (inactive), respectively.

Take `C/C=C/c1ccc(O)c(OC)c1`: the nuclear beta-catenin stimulation in assay [1] (at 10 µM) is 9.7% (inactive); in assay [1] (stimulation, at 2 µM), 0.5%. The insulin secretion stimulation in assay [2] is -0.1% (inactive). The viability decrease in assay [3] was 2.5% (inactive). The tube area decrease in assay [4] was -5.2% (inactive). Further, the GLP1 secretion stimulation in assay [5] is -3.8% (inactive). Also, the inhibition of viability in assay [6] was 8.25% (inactive). Also, the viability decrease (inhibition) is 51.6% (active) in assay [7] and 18.6% (inactive) in assay [8].

As for `N[C@@H](Cc1cc(I)c(O)c(I)c1)C(=O)O`, the nuclear beta-catenin stimulation was 15% (inactive) in assay [1] (at 10 µM) and 3.2% in assay [1] (stimulation, at 2 µM). The insulin secretion stimulation in assay [2] is -1% (inactive). The viability decrease in assay [3] was -3.6% (inactive). In addition, in assay [4], the tube area decrease is 26.5% (inactive). In assay [5], the GLP1 secretion stimulation was -3.4% (inactive). Moreover, the inhibition of viability in assay [6] is 3.4% (inactive). Further, the figures for the viability decrease (inhibition) in assay [7] and in assay [8] were 24.1% (inactive) and -15.2% (inactive), respectively.

As for `Cc1c(C)c2c(c(C)c1OC(=O)c1cccnc1)CC[C@@](C)(CCC[C@H](C)CCC[C@H](C)CCCC(C)C)O2`, the nuclear beta-catenin stimulation in assay [1] (at 10 µM) is -0.1% (inactive); in assay [1] (stimulation, at 2 µM), -0.2%. For the same compound, in assay [2], the insulin secretion stimulation was -0.2% (inactive). Besides, the viability decrease in assay [3] was 13.1% (inactive). Moreover, the tube area decrease in assay [4] is -9.8% (inactive). Further, in assay [5], the GLP1 secretion stimulation was 5.5% (inactive). Further, the inhibition of viability in assay [6] is -2.9% (inactive). The results for the viability decrease (inhibition) in assay [7] and in assay [8] were -20.2% (inactive) and -13.8% (inactive), respectively.

On to `CC(=O)N(CC(=O)N(C)C)c1ccccc1`, for which the nuclear beta-catenin stimulation is -1.1% (inactive) in assay [1] (at 10 µM) and 3.8% in assay [1] (stimulation, at 2 µM). Moreover, the insulin secretion stimulation in assay [2] is -0.5% (inactive). Further, the viability decrease in assay [3] was -5.9% (inactive). In assay [4], the tube area decrease is 3.9% (inactive). Besides, in assay [5], the GLP1 secretion stimulation was -1.1% (inactive). Also, the inhibition of viability in assay [6] was -4.93% (inactive). Besides, the viability decrease (inhibition) in assay [7] was 36.7% (inactive); in assay [8], -21.1% (inactive).

Turning to `CCCCCCCCCCOCC(O)CN` (centres undefined), the nuclear beta-catenin stimulation in assay [1] (at 10 µM) is 49.7% (active); in assay [1] (stimulation, at 2 µM) it was -0.2%. Besides, the insulin secretion stimulation in assay [2] is 4.5% (inactive). Moreover, the viability decrease in assay [3] is 91.1% (active). Moreover, in assay [4], the tube area decrease is 65% (active). Moreover, the GLP1 secretion stimulation in assay [5] was -3.3% (inactive). In addition, in assay [6], the inhibition of viability was 84.7% (active). Also, the viability decrease (inhibition) in assay [7] is 102% (active); in assay [8], 98.4% (active).

Consider `CC(C)Cc1ccc(CC(=O)O)cc1`, for which the nuclear beta-catenin stimulation in assay [1] (at 10 µM) was -0.7% (inactive); in assay [1] (stimulation, at 2 µM), -0.2%. For the same compound, in assay [2], the insulin secretion stimulation is 0.2% (inactive). The viability decrease in assay [3] is -11.5% (inactive). In addition, the tube area decrease in assay [4] was -13.7% (inactive). Also, the GLP1 secretion stimulation in assay [5] is -1.8% (inactive). In assay [6], the inhibition of viability is -3.5% (inactive). Moreover, the values for the viability decrease (inhibition) in assay [7] and in assay [8] were 4.2% (inactive) and -8% (inactive), respectively.

Regarding `Cc1ccccc1C(=O)N1CC/C(=N\OS(=O)(=O)O)c2ccc(Cl)cc21`, the nuclear beta-catenin stimulation in assay [1] (at 10 µM) was 0.7% (inactive); in assay [1] (stimulation, at 2 µM), -1.3%. Moreover, the insulin secretion stimulation in assay [2] is 3.05% (inactive). In addition, in assay [3], the viability decrease is 19.7% (inactive). Also, in assay [4], the tube area decrease was -2.3% (inactive). Also, in assay [5], the GLP1 secretion stimulation was 3.1% (inactive). Further, the inhibition of viability in assay [6] is 1.4% (inactive). Besides, the values for the viability decrease (inhibition) in assay [7] and in assay [8] were -15.6% (inactive) and -6.4% (inactive), respectively.

For `CCOc1ccc(NS(=O)(=O)c2ccc(N)cc2)nn1`, the nuclear beta-catenin stimulation is -0.3% (inactive) in assay [1] (at 10 µM) and 0.4% in assay [1] (stimulation, at 2 µM). Moreover, in assay [2], the insulin secretion stimulation is -0.2% (inactive). Also, the viability decrease in assay [3] was 1.55% (inactive). Further, the tube area decrease in assay [4] was -25.2% (inactive). Moreover, the GLP1 secretion stimulation in assay [5] was 2.6% (inactive). Further, the inhibition of viability in assay [6] was -1.7% (inactive). Also, the results for the viability decrease (inhibition) in assay [7] and in assay [8] were 29.4% (inactive) and 4.15% (inactive), respectively.

Turning to `COc1ccc2nc(SCc3ncc(C)c(OC)c3C)[nH]c2c1`, the nuclear beta-catenin stimulation in assay [1] (at 10 µM) is 1.9% (inactive); in assay [1] (stimulation, at 2 µM) it was 0.8%. The insulin secretion stimulation in assay [2] is 3.1% (inactive). Also, in assay [3], the viability decrease was 1% (inactive). For the same compound, the tube area decrease in assay [4] was 24.8% (inactive). Besides, the GLP1 secretion stimulation in assay [5] was 1.6% (inactive). In addition, in assay [6], the inhibition of viability was 26.8% (inactive). For the same compound, the viability decrease (inhibition) was -12.2% (inactive) in assay [7] and -6.1% (inactive) in assay [8].

In the case of `CCN[C@@H]1C[C@H](N)[C@@H](OC2OC(CN)=CCC2N)[C@H](O)[C@H]1O[C@H]1OC[C@](C)(O)[C@H](NC)[C@H]1O` (some centres undefined), the nuclear beta-catenin stimulation in assay [1] (at 10 µM) is 1.3% (inactive); in assay [1] (stimulation, at 2 µM), 0%. Further, in assay [2], the insulin secretion stimulation was 0.5% (inactive). The viability decrease in assay [3] is -7.4% (inactive). In addition, in assay [4], the tube area decrease is 0.9% (inactive). Also, the GLP1 secretion stimulation in assay [5] was -0.5% (inactive). Moreover, the inhibition of viability in assay [6] is -2.2% (inactive). Further, the viability decrease (inhibition) in assay [7] was -1.7% (inactive); in assay [8], 3.7% (inactive).

As for `OCc1ccc(Cl)cc1Cl`, the nuclear beta-catenin stimulation in assay [1] (at 10 µM) was 2.2% (inactive); in assay [1] (stimulation, at 2 µM) it was 0.6%. Also, the insulin secretion stimulation in assay [2] is -2% (inactive). The viability decrease in assay [3] is 1.6% (inactive). The tube area decrease in assay [4] was 13.7% (inactive). The GLP1 secretion stimulation in assay [5] was -5% (inactive). Moreover, in assay [6], the inhibition of viability is -2.7% (inactive). Further, the viability decrease (inhibition) in assay [7] is 26.9% (inactive); in assay [8], 13.2% (inactive).

Turning to `CCN(CC)CCN`, the nuclear beta-catenin stimulation in assay [1] (at 10 µM) is 0.4% (inactive); in assay [1] (stimulation, at 2 µM), -1.7%. In assay [2], the insulin secretion stimulation is 1.7% (inactive). The viability decrease in assay [3] is -6% (inactive). Besides, the tube area decrease in assay [4] is 5.8% (inactive). In assay [5], the GLP1 secretion stimulation is -1% (inactive). For the same compound, the inhibition of viability in assay [6] was -0.4% (inactive). Moreover, the viability decrease (inhibition) is 1.2% (inactive) in assay [7] and -10.7% (inactive) in assay [8].

For the compound `NCCCC[C@H](N)C(=O)O`, the nuclear beta-catenin stimulation was 1.6% (inactive) in assay [1] (at 10 µM) and 2% in assay [1] (stimulation, at 2 µM). In addition, in assay [2], the insulin secretion stimulation was -2.1% (inactive). The viability decrease in assay [3] was 1.2% (inactive). Further, the tube area decrease in assay [4] is -14.1% (inactive). Moreover, the GLP1 secretion stimulation in assay [5] is -3.9% (inactive). In assay [6], the inhibition of viability is -2.6% (inactive). Moreover, the figures for the viability decrease (inhibition) in assay [7] and in assay [8] were 12.8% (inactive) and -0.6% (inactive), respectively.
